PubChem BioAssay AID1645838 (ICCB-Longwood Screening Facility, Harvard Medical School, 2021)
Values joined by “and” are separate entries in the source; they are usually repeats but may differ in a detail not shown here. Equal entries are not always repeated. Hit rate of the full screen: of about 2,000 compounds, about 100 (5%) were called active. No stated cut-off is given here; in the data, active means z-score above about 2; inactive means the rest. Only a selection was taken, and actives are over-represented in it overall. Where a structure was tested more than once in an assay, its records may differ in their call.

Test: supercomplex reporter luminescence per Hoechst cell count – Hoechst nuclei count (AID 1645838);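 further: control cybrid cells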;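 on z-score: higher means more mitochondrial supercomplex formation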
Conditions: Cells, luminescence/Hoechst cell count ratio; for z-score: stronger effect = higher value; for cell count: measured here: cell number, Hoechst nuclei count
[1] = library stock concentration (final well concentration not given) 46 uM
[2] = library stock concentration (final well concentration not given) 278 uM
[3] = library stock concentration (final well concentration not given) 1.67 mM
[4] = library stock concentration (final well concentration not given) 10 mM
[5] = library stock concentration (final well concentration not given) 80 uM
[6] = library stock concentration (final well concentration not given) 400 uM
[7] = library stock concentration (final well concentration not given) 2 mM

CN(C)CCCCCCOc1ccc(-n2ccnc2)cc1
z-score: 2.07 (active) and 0.161 (inactive) | cell count: 4900 and 5850

COc1ccc(CCCOC(Cn2ccnc2)c2ccc(OC)cc2)cc1 (stereo not drawn)
z-score: 0.304 (inactive) | cell count: 4930

NC(=O)C(c1ccccc1)(c1ccc(F)cc1)c1ccc(F)cc1
z-score [1]: -0.117 (inactive) | z-score [2]: 0.34 (inactive) | z-score [3]: -0.0437 (inactive) | z-score [4]: 0.799 (inactive) | cell count [1]: 6820 | cell count [2]: 6540 | cell count [3]: 6770 | cell count [4]: 6720

O=C1C(Nc2ccccc2)=CC(=O)c2ncccc21
z-score: 0.666 (inactive) | cell count: 3000

O=C(NNS(=O)(=O)c1ccccc1C(F)(F)F)c1cc2cc(Cl)ccc2o1
z-score [1]: -0.12 (inactive) | z-score [2]: -0.121 (inactive) | z-score [3]: -0.307 (inactive) | z-score [4]: -0.0108 (inactive) | cell count [1]: 7080 | cell count [2]: 6790 | cell count [3]: 7310 | cell count [4]: 6850

CC=C(C)C(=O)OC1C(C)=C[C@]23C(=O)C(C=C(CO)C(O)[C@]12O)C1C(CC3C)C1(C)C (stereo partly drawn)
z-score [1]: 1.37 (inactive) | z-score [2]: 1.94 (inactive) | z-score [3]: 1.83 (inactive) | z-score [4]: 1.83 (inactive) | cell count [1]: 6280 | cell count [2]: 6170 | cell count [3]: 6240 | cell count [4]: 5670

CCCCCCCCCCCCCCCC(=O)NC[C@@H](C)O
z-score: -0.297 (inactive) | cell count: 5690

CCCCC/C=C\C=C1\C(=O)CC[C@@H]1C/C=C\CCCC(=O)O
z-score: -0.163 (inactive) | cell count: 5580

COc1ccc(C(=O)CC2(O)C(=O)Nc3c(Cl)ccc(Cl)c32)cc1 (stereo not drawn)
outcome (library stock 10 mM): inactive; censored for cell count | z-score [1]: -0.53 (inactive) | z-score [2]: 0.329 (inactive) | z-score [3]: 3.41 (active) | cell count [1]: 7260 | cell count [2]: 5870 | cell count [3]: 2920

COc1ccc(C(=O)C(=O)c2ccc(OC)cc2)cc1
z-score [5]: -0.606 (inactive) | z-score [6]: -0.661 (inactive) | z-score [7]: -0.561 (inactive) | z-score [4]: -0.758 (inactive) | cell count [5]: 5520 | cell count [6]: 5760 | cell count [7]: 5480 | cell count [4]: 5880

COc1ccc(C(=O)O)cc1
z-score [5]: -0.451 (inactive) | z-score [6]: -0.128 (inactive) | z-score [7]: -0.287 (inactive) | z-score [4]: -0.368 (inactive) | cell count [5]: 6090 | cell count [6]: 5780 | cell count [7]: 5670 | cell count [4]: 5840

CCCCCCCCCCCCC(O)C(=O)O (stereo not drawn)
z-score: -0.554 (inactive) | cell count: 5820

CCCCC[C@@H](O)/C=C/[C@@H]1[C@@H](C/C=C\CCCC(=O)O)[C@@H](O)C[C@H]1O
z-score: -0.443 (inactive) | cell count: 5100

CCCCC[C@H](O)CC[C@H]1[C@H](O)CC(=O)[C@@H]1CCCCCCC(=O)O
z-score: 0.391 (inactive) | cell count: 5410
